# Reference: paper PMC5540273 (PLoS ONE, 2017)
# Tested on: T1, PCTK2
# T1 construct: gene CDK17
# Conditions: concentration: 1 μM, replicates: in singlicate; n = 1
# 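Note: KINOMEscan kinase panel screen.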
row,SMILES,%Inh [%]
1,O=C(Nc1cccc(-c2nn3ccccc3c2-c2ccnc(Nc3cccc(C(F)(F)F)c3)n2)c1)c1c(F)cccc1F [GSK292658],0
2,Nc1n[nH]c2cnc(-c3ccccc3)cc12 [SB-642124],0
3,CN(c1ccc(NC(=O)Nc2cc(C(F)(F)F)ccc2F)cc1)c1ccnc(Nc2ccc(S(N)(=O)=O)cc2)n1 [GW809893],97.9
4,Clc1ccc(-c2nn3ncccc3c2-c2ccnc(Nc3ccc4c(c3)OCCO4)n2)cc1 [GW829116],0
5,Cn1cc(-c2[nH]c3cc(NC(=O)[C@H](N)C4CCCCC4)cc4c3c2C=NNC4=O)cn1,0

# Tested on: T2, PCTK3
# T2 construct: gene CDK18
# Conditions: concentration: 1 μM, replicates: in singlicate; n = 1
row,SMILES,%Inh [%]
1,FC(F)(F)c1ccc(/C=C/c2cncnc2Nc2ccc3[nH]c(Cc4ccccc4)nc3c2)cc1 [GW709199],4
2,O=C(Nc1cccc(-c2nn3ccccc3c2-c2ccnc(Nc3cccc(F)c3)n2)c1)c1c(F)ccc(F)c1Cl [GSK357952],9
3,O=C(Nc1ccccc1F)NC1CCN(c2ccnc(Nc3ccc(F)cc3)n2)CC1 [GSK1379800],0
4,Cc1occc1-c1ncc(OC[C@@H](N)Cc2c[nH]c3ccccc23)cc1-c1ccc2[nH]nc(C)c2c1.O=C(O)C(F)(F)F [GSK682037],0
5,C[C@@H]1CC[C@@H](C(=O)Nc2ccccc2)CN1c1cc(-c2ccc3c(N)n[nH]c3c2)nc(N)n1 [GSK2286062],10
6,Cl.NC(=O)c1cccc(Nc2nccc(Nc3ccc(Oc4c(Cl)cccc4Cl)c(Cl)c3)n2)c1 [GW659009],0
7,Cc1ccc(C(=O)Nc2ccc(Nc3ccnc4cc(-c5nccs5)ccc34)cc2O)cc1.Cl [GW494702],0
8,CNC(=O)c1ccccc1Nc1nc(Nc2ccc(N3CCOCC3)cc2)ncc1Cl.Cl [GSK1576028],0
9,COc1cc(Nc2nccc(-c3c(-c4cccc(NC(=O)c5c(F)cccc5F)c4)nn4ccccc34)n2)cc(OC)c1OC [GSK323521],29
10,Nc1ncnc2c1nc(-c1ccccc1)n2-c1ccccc1 [SKF-97293],0
11,Fc1ccc(-c2ncn(C3CCNCC3)c2-c2ccnc(Oc3ccc(-c4ccccc4)cc3)n2)cc1 [SB-245391],2
12,Cl.Cl.NCC(NCc1ccc(-c2ccnc3[nH]ccc23)s1)c1ccccc1 (stereo not shown) [GSK1321565],0
13,CC(=O)N1CCN(c2ccc(Nc3nccc(-c4sc(C(C)C)nc4-c4cccc(NS(=O)(=O)c5cccc(Cl)c5)c4)n3)cn2)CC1 [GSK1660437],100
14,COc1ccc(Nc2nccc(N3CCC(NC(=O)Nc4cccc(OC)c4)C3)n2)cc1 (stereo not shown) [GSK1379742],21
15,Cl.Cl.NCC(NC(=O)c1cc(-c2ccccc2)c(-c2ccnc3[nH]ccc23)s1)c1ccccc1 (stereo not shown) [GSK1321561],0
16,O=C(Nc1n[nH]c2cc(-c3ccoc3)ccc12)C1CC1 [SB-738481],22
17,Cl.c1ccc(-c2ccc3c(Nc4ccc5[nH]ccc5c4)ccnc3c2)nc1 [GW440138],28
18,COc1cc(Nc2nccc(-c3c(-c4cccc(NC(=O)c5c(F)cccc5F)c4)nn4ncccc34)n2)cc(OC)c1OC [GSK327238],5
19,CCCCc1nn2ncccc2c1-c1ccnc(Nc2ccc(N3CCN(C)CC3)cc2)n1 [GW684941],16
20,Nc1ncc(-c2ccc3nccc(-c4ccncc4)c3c2)cc1S(=O)(=O)N1CCOCC1 [GSK1627798],26
21,Cc1ccc(S(=O)(=O)Nc2ccc(Nc3nccc(Nc4cccc5[nH]ncc45)n3)cc2)cc1 [GSK581271],12
22,COc1ccc(Nc2nccc(NCCNC(=O)c3cc4ccccc4s3)n2)cc1 [GSK1379896],0
23,NCCCC(NC(=O)c1cc(Br)c(-c2ccnc3[nH]ccc23)s1)c1ccccc1.O=C(O)C(F)(F)F.O=C(O)C(F)(F)F (stereo not shown) [GSK1287544],0
24,CC(C)c1nc(-c2cccc(NS(=O)(=O)c3c(F)cccc3F)c2F)c(-c2ccnc(Nc3ccc(N4CCOCC4)nc3)n2)s1 [GSK2008607],100
25,O=C(NC1CCN(c2ccnc(Nc3ccc(F)cc3)n2)C1)c1cc2ccccc2s1 (stereo not shown) [GSK1379716],32
26,Nc1ncc(-c2cccnc2)c2scc(-c3ccc4c(c3)CCN4C(=O)Cc3ccccc3)c12 [GSK683281],18
